How the values were obtained:
Test in all cases: log2 ratio of Biotin-Ahx-Ub-VS probe labelling (fragment/DMSO); higher = less target engagement (more negative = stronger competition), active = hit call of the paper (q ≤ 0.05, log2 ratio ≤ -1)
Conditions in all cases: compound concentration: 200 uM; treatment time: 3 h
USP16 = USP16 (UniProt Q9Y5T5)
In short: (§1)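 Labelled DUBs from HEK293T lysate were NeutrAvidin-enriched, digested with LysC and trypsin, and run by diaPASEF LC-MS/MS. Before that, each 495 µg sample in Tris/CHAPS/IGEPAL buffer with protease inhibitors was treated in triplicate with fragment at 200 µM or vehicle for 3 h, then with Biotin-Ahx-Ub-VS at 0.5 µM final for 1 h. Values are average log2 ratios of fragment over vehicle by unpaired t-test, based on global-median-normalised Spectronaut label-free quantities from proteins with ≥2 unique peptides.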

USP19 = biological target: T1, USP19 (UniProt O94966)
T1 sequence (whole entry): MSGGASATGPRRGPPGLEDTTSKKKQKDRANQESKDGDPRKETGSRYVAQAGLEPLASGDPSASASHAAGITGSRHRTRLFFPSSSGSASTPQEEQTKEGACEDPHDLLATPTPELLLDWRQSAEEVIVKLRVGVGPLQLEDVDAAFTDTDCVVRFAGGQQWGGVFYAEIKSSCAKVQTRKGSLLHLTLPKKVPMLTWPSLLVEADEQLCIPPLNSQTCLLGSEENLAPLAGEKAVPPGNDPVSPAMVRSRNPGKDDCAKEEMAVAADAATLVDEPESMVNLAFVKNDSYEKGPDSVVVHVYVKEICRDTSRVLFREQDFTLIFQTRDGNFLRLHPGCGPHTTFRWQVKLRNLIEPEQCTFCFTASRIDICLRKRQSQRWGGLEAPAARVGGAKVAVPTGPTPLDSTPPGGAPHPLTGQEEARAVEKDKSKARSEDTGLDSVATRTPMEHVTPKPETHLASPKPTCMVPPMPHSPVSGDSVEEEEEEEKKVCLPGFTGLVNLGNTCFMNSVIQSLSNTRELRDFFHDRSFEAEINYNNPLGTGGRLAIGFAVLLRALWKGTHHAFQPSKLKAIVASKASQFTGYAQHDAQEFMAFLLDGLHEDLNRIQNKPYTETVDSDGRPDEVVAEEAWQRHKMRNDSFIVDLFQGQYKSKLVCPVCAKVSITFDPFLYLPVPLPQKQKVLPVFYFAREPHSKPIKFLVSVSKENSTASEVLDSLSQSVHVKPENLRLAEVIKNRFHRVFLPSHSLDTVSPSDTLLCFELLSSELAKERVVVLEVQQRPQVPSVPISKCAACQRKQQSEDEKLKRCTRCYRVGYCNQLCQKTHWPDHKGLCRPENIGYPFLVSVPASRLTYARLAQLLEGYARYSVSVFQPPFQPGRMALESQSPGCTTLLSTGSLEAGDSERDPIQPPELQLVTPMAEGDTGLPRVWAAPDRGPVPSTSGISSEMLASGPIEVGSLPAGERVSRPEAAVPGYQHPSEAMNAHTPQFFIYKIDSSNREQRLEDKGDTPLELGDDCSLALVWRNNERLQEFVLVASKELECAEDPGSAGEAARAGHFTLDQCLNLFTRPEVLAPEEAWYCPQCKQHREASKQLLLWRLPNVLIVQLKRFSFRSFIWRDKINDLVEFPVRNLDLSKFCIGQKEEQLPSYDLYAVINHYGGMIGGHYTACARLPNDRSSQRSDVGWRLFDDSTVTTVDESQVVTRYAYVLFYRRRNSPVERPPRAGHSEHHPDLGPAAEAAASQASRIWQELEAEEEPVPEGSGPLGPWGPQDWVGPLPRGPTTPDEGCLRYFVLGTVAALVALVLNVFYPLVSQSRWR
In short: as §1

USP24 = USP24 (UniProt Q9UPU5)
USP24, sequence (Q9UPU5 whole entry): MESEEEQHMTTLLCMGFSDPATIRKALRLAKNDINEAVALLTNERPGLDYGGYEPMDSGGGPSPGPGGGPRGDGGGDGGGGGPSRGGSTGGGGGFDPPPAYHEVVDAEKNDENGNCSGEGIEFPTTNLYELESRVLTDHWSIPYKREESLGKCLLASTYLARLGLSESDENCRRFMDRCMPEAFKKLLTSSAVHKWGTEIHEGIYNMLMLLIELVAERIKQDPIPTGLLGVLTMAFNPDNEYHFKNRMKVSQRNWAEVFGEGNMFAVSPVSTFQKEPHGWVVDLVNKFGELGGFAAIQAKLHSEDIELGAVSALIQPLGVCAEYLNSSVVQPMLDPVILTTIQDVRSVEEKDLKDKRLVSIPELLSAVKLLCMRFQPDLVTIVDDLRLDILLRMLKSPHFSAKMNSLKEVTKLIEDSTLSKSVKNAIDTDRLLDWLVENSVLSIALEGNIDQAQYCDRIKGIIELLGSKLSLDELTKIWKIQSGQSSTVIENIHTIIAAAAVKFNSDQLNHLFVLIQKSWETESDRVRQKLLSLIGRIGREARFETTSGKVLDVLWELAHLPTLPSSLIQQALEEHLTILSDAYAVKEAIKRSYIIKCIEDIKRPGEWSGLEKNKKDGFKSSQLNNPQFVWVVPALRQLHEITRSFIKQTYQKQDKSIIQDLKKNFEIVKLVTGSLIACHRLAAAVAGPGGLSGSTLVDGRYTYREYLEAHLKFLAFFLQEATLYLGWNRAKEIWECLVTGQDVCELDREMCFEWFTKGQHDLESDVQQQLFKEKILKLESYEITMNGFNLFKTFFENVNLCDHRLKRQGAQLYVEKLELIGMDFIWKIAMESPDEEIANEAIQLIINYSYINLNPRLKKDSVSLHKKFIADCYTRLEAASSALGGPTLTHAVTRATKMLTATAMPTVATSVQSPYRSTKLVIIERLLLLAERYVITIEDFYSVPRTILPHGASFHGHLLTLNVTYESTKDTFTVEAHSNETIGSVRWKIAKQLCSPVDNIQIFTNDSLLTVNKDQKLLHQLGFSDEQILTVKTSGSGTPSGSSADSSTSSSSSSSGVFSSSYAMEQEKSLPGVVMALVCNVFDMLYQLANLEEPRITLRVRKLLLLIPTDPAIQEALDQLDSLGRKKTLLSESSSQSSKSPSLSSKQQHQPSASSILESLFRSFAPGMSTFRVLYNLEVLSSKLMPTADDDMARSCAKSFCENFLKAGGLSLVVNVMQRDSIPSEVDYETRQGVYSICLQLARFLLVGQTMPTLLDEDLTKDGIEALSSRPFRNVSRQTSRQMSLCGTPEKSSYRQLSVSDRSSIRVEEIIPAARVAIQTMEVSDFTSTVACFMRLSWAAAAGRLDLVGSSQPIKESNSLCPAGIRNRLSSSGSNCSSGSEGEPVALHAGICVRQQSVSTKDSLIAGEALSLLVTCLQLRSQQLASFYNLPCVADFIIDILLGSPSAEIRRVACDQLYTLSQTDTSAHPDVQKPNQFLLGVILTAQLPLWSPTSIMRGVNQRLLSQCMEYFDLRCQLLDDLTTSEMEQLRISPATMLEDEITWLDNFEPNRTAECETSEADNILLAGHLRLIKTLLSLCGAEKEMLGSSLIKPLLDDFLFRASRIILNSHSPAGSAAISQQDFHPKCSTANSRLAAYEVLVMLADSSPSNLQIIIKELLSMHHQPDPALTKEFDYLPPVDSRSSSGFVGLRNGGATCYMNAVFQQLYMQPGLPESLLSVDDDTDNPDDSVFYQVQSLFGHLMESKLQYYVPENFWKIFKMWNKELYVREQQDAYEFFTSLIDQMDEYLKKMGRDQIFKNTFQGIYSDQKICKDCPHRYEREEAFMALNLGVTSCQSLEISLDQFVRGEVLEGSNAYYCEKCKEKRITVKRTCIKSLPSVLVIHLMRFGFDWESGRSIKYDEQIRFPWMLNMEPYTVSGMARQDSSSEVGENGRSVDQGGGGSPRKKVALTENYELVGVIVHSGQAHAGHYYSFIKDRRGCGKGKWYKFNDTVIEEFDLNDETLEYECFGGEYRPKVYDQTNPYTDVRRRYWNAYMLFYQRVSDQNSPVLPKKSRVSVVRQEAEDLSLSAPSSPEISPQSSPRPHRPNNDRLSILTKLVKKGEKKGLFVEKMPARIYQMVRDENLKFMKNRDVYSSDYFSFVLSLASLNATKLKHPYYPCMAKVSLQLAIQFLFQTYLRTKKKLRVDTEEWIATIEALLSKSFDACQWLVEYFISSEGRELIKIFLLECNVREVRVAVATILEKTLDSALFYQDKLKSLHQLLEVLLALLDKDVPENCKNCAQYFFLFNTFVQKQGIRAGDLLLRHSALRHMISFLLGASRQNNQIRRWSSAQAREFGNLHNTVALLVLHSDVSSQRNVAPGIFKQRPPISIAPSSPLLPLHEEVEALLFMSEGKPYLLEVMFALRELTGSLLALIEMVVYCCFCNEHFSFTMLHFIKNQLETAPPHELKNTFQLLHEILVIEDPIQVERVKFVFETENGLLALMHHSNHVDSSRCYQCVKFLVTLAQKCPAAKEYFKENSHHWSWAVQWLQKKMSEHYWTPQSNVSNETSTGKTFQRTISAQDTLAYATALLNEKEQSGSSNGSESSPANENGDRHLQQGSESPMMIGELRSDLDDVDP
In short: as §1

USP25 = biological target: T2, USP25 (UniProt Q9UHP3)
T2 sequence (whole entry): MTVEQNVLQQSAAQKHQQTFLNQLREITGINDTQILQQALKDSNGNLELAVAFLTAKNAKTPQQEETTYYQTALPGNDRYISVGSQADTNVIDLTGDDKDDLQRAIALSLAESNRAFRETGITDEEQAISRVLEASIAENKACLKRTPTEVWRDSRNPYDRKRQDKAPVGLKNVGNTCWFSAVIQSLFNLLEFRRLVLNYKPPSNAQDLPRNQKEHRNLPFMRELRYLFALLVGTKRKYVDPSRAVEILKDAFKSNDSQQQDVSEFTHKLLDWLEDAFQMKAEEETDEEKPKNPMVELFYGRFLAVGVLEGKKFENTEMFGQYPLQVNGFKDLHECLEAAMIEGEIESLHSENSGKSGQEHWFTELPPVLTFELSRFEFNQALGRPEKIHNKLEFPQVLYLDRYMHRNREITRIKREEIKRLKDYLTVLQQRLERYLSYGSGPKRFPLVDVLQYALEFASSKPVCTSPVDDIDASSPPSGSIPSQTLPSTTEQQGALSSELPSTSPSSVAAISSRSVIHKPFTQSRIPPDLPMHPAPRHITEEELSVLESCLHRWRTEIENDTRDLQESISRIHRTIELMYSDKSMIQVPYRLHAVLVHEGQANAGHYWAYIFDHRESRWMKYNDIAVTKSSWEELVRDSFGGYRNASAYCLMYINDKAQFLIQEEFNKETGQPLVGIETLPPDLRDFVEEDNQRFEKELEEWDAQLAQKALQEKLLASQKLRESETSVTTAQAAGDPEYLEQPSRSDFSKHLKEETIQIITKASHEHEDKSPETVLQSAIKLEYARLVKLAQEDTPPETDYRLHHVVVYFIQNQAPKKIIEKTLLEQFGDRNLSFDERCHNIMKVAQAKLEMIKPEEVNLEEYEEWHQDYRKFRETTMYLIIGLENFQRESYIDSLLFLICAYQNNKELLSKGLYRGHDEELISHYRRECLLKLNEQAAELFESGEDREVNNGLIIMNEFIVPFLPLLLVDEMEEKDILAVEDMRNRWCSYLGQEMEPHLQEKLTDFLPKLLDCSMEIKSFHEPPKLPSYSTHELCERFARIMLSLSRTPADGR
In short: as §1

USP28 = biological target: T3, USP28 (UniProt Q96RU2)
T3 sequence (whole entry): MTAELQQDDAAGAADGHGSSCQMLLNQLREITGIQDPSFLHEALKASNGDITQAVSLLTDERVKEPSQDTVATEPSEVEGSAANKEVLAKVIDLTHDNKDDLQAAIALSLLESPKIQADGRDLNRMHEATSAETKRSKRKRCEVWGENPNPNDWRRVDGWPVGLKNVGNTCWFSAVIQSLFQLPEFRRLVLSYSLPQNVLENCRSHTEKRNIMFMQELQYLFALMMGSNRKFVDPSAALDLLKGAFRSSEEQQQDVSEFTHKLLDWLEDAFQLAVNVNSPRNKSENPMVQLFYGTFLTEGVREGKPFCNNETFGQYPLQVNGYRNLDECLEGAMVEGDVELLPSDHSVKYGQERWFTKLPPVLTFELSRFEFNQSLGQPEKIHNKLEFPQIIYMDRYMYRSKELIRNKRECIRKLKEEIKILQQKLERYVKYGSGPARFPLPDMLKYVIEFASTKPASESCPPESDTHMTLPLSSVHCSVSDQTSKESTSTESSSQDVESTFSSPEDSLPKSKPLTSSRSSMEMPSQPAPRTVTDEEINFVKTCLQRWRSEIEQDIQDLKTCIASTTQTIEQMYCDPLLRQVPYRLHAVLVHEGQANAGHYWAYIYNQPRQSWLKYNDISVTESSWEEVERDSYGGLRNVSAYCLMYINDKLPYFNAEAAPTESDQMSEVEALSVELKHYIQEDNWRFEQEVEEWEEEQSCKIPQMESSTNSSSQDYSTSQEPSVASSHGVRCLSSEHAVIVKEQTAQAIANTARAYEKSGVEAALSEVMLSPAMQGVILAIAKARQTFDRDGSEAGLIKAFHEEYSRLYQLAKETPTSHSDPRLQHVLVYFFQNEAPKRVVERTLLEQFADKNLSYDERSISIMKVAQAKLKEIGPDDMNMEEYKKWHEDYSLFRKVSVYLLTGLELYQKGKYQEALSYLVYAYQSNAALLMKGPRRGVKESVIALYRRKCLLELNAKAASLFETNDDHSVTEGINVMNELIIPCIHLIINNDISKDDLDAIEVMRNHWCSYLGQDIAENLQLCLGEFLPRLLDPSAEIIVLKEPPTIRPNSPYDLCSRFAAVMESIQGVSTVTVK
In short: as §1

Measured: log2 ratio of Biotin-Ahx-Ub-VS probe labelling

USP16, sequence (Q9Y5T5 whole entry, looked up, the tested form may be a part): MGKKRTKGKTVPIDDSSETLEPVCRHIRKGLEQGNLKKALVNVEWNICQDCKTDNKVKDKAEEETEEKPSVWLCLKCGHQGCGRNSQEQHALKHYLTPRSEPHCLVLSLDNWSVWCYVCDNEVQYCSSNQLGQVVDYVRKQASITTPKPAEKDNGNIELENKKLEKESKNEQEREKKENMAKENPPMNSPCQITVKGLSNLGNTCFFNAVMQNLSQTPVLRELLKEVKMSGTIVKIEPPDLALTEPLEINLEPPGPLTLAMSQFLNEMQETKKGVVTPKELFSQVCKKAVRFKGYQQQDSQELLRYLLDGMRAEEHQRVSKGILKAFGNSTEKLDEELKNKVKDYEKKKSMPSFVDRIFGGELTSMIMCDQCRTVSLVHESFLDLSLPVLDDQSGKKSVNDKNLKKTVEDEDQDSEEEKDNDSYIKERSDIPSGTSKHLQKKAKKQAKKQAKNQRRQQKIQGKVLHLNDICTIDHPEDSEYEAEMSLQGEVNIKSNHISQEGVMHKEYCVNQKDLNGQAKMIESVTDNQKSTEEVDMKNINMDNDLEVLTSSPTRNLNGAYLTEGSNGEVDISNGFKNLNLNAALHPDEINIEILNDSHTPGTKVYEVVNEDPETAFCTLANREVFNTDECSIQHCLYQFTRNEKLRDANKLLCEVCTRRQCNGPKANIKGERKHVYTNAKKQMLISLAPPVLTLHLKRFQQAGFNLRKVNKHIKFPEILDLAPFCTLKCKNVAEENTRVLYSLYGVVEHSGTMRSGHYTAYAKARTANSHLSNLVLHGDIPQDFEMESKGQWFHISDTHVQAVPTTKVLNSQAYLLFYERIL

Cc1cccc(C)c1NC(=O)CCl
inactive: USP16 -0.0305 | USP19 -0.0774 | USP24 -0.266 | USP25 -0.436 | USP28 -0.794
